Laboratory results: PubChem BioAssay (EPA / NIEHS)
Results filed as inconclusive are left out. Where a structure was tested more than once in an assay, its records may differ in their call. Calls of active or inactive are those of the source. The calls were made as follows, unless noted: active = hit-call score of the fitted dose curve at least 0.9, where 1 is the maximum; inconclusive = response in the unintended direction; inactive = score below 0.9.

Key:
[1] = biological target: Estrogen-related receptor gamma (Homo sapiens) (UniProt P62508); assay: ATG_ERRg_TRANS: Attagene TRANS-FACTORIAL HepG2 Assay for human Estrogen-Related Receptor gamma (ERRg) (AID 2282977); settings: HepG2 Attagene TRANS reporter, ERRg transactivation;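 also: hits increase reporter signal over DMSO so potencies reflect activators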
In short: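 Transient HepG2 transfectants, 24 h compound exposure, GAL4-UAS reporter mRNA by RT-PCR/6-FAM labelling/capillary electrophoresis; positive direction vs DMSO.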

[2] = biological target: Glucocorticoid receptor (Homo sapiens) (UniProt P04150); assay: ATG_GR_TRANS: Attagene TRANS-FACTORIAL HepG2 Assay for human Glucocorticoid Receptor (GR) (AID 2282978); settings: HepG2 Attagene TRANS GR reporter, mRNA transcription;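 also: activators score as hits since higher reporter transcript over DMSO is fitted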
In short: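 HepG2 cells transiently transfected with GAL4-UAS reporter units and exogenous GR-Gal4 chimera, dosed 24 h. Reporter mRNA by RT-PCR, FAM labeling, HpaI digest and capillary electrophoresis; gain-of-signal fit versus DMSO.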

[3] = biological target: Oxysterols receptor LXR-alpha (Homo sapiens) (UniProt Q13133); assay: ATG_LXRa_TRANS: Attagene TRANS-FACTORIAL HepG2 Assay for human Liver X Receptor alpha (LXRa) (AID 2282980); settings: HepG2 Attagene TRANS reporter, LXRa transactivation
In short: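 Transfect HepG2 with GAL4-UAS multiplex reporter constructs (TRANS format, chimeric receptor-GAL4); treat 24 h; extract RNA, reverse-transcribe, PCR-amplify, FAM-label, HpaI-digest; resolve fragments by capillary electrophoresis. Upward response vs DMSO.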

[4] = biological target: Oxysterols receptor LXR-beta (Homo sapiens) (UniProt P55055); assay: ATG_LXRb_TRANS: Attagene TRANS-FACTORIAL HepG2 Assay for human Liver X Receptor beta (LXRb) (AID 2282981); settings: HepG2 Attagene TRANS GAL4-LXRb reporter, mRNA
In short: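 HepG2 cells transiently transfected with multiple reporter transcription units carrying chimeric NR-Gal4 proteins acting on GAL4-UAS reporters; compound exposure 24 h. Reporter mRNA quantified by RT-PCR, 6-FAM labelling, HpaI digestion and capillary electrophoresis; gain of signal versus DMSO.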

[5] = biological target: Hepatocyte nuclear factor 4-alpha (Homo sapiens) (UniProt P41235); assay: ATG_HNF4a_TRANS: Attagene TRANS-FACTORIAL HepG2 Assay for human Hepatocyte Nuclear Factor 4 alpha (HNF4a) (AID 2282982); settings: HepG2 HNF4a transactivation reporter, mRNA readout
In short: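 HepG2 cells transiently transfected with multiplexed GAL4-UAS reporter units responsive to chimeric NR-GAL4 proteins; compound exposure 24 h. Reporter mRNA quantified by RT-PCR, 6-FAM labelling, HpaI digestion and capillary electrophoresis; gain of signal versus DMSO baseline.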

[6] = ATG_M_06_TRANS: Attagene TRANS-FACTORIAL HepG2 Assay for M06 Transcription Factor (Internal Marker) (AID 2282983); settings: HepG2 Attagene TRANS M06 internal marker reporter;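 as to AC50: potency for rise in reporter mRNA above DMSO baseline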
In short: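 Transfect HepG2 with MRTUs → dose compounds 24 h → isolate RNA, oligo(dT) RT → PCR with reporter primers → 6-FAM primer extension → HpaI digest → CE fragment analysis. Positive direction vs DMSO.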

[7] = biological target: Transcriptional activator Myb (Homo sapiens) (UniProt P10242); assay: ATG_Myb_CIS: Attagene CIS-FACTORIAL HepG2 Assay for human Myeloblastosis (Myb) Proto-Oncogene Transcription Factor (AID 2282986; active = hit-call score of the fitted dose curve at least 0.9, where 1 is the maximum; inactive = score below 0.9); settings: HepG2 Attagene CIS-FACTORIAL Myb reporter transcription; actives raise or lower the signal
In short: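 Transiently transfected HepG2 cells carrying a multiplexed cis-promoter reporter set report endogenous Myb activity after 24 h compound exposure. Reporter mRNA is read by RT-PCR with capillary electrophoresis of fluorescent products, fitted bidirectionally against DMSO.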

[8] = biological target: Bile acid receptor (Homo sapiens) (UniProt Q96RI1); assay: ATG_FXR_TRANS: Attagene TRANS-FACTORIAL HepG2 Assay for Farnesoid X Receptor (FXR) (AID 2282979); settings: HepG2 Attagene TRANS FXR-GAL4 reporter transcription;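 also: hits raise reporter mRNA above DMSO so AC50 marks FXR activation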
In short: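 Transient transfection of HepG2 with multiplexed GAL4-UAS reporter units; exogenous FXR-GAL4 chimera. Dose 24 h → TriZol RNA → oligo(dT) RT → PCR, 6-FAM primer extension, HpaI cut → CE. Gain vs DMSO.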

[9] = ATG_M_32_TRANS: Attagene TRANS-FACTORIAL HepG2 Assay for M32 Transcription Factor (Internal Marker) (AID 2282984); settings: HepG2 Attagene TRANS M32 internal marker reporter
In short: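 HepG2 cells transiently transfected with multiple GAL4-UAS reporter transcription units, dosed for 24 hours; reporter mRNA quantified by RT-PCR, 6-FAM primer extension, HpaI digestion and capillary electrophoresis. Gain-of-signal fitted versus DMSO baseline; internal background-control marker.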

[10] = biological target: Nuclear receptor subfamily 4 group A member 2 (Homo sapiens) (UniProt P43354); assay: ATG_NURR1_TRANS: Attagene TRANS-FACTORIAL HepG2 Assay for human Nuclear Receptor Related Protein 1 (NURR1) (AID 2282985); settings: HepG2 Attagene TRANS reporter, mRNA readout
In short: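 HepG2 cells transiently transfected with GAL4-UAS reporter units and chimeric NR-Gal4 constructs; chemical exposure 24 h. Reporter mRNA quantified by RT-PCR, fluorescent labelling and capillary electrophoresis; gain of signal fitted relative to DMSO baseline.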

Measured: AC50

Chain of Transcriptional activator Myb (Homo sapiens) (P10242 whole entry, looked up): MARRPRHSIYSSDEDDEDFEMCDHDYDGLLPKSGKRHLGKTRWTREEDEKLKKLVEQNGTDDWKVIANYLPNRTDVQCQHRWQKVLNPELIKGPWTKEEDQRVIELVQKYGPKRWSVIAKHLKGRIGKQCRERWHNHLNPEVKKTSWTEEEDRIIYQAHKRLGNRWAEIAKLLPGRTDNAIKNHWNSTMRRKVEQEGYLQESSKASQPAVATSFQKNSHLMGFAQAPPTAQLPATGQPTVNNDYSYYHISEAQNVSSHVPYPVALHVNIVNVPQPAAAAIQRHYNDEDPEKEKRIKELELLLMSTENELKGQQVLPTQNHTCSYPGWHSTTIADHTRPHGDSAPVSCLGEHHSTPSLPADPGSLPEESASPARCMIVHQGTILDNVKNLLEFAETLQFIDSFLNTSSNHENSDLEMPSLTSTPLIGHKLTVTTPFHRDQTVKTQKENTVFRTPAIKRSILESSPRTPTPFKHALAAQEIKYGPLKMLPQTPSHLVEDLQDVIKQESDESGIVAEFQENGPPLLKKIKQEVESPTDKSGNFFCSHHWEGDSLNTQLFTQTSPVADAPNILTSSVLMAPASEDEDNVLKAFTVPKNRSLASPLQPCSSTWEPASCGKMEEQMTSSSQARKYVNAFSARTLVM
Chain of Oxysterols receptor LXR-alpha (Homo sapiens) (Q13133 whole entry, looked up, the tested form may be a part): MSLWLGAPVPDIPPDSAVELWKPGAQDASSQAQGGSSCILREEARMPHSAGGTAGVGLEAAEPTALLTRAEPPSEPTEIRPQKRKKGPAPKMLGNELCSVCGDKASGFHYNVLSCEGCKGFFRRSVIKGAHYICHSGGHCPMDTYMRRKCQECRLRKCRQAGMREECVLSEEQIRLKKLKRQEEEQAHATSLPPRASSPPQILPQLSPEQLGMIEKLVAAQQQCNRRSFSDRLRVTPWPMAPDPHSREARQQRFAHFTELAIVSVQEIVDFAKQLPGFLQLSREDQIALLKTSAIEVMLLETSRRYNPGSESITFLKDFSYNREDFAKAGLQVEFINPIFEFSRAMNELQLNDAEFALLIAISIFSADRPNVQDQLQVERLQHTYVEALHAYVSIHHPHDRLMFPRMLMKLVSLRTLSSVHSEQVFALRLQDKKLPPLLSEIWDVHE
Chain of Oxysterols receptor LXR-beta (Homo sapiens) (P55055 whole entry, looked up, the tested form may be a part): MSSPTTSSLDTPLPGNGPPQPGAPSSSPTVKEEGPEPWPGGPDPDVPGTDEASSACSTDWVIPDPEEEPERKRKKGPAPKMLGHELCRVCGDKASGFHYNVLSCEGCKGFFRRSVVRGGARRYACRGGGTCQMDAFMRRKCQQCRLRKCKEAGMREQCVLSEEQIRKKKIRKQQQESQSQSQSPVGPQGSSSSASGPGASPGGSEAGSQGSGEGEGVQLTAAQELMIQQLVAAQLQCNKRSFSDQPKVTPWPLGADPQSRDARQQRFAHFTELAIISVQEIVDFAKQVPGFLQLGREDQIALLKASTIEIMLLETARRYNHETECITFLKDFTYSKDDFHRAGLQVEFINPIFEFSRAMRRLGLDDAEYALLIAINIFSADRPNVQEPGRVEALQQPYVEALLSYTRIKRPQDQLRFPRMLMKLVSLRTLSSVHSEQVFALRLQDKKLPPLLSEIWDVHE
Chain of Estrogen-related receptor gamma (Homo sapiens) (P62508 whole entry, looked up, the tested form may be a part): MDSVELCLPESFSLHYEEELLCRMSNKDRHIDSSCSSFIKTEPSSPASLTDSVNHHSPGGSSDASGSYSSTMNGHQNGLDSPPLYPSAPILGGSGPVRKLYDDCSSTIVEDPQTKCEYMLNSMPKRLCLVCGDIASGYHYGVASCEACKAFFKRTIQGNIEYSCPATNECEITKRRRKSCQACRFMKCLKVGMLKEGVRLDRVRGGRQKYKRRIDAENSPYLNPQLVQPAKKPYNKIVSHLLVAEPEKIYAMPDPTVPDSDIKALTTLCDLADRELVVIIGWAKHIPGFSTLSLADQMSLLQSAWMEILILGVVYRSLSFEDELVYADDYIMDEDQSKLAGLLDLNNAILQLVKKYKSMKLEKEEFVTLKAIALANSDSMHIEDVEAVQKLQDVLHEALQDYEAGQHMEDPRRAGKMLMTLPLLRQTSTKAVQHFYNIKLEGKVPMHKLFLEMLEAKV
Chain of Nuclear receptor subfamily 4 group A member 2 (Homo sapiens) (P43354 whole entry, looked up, the tested form may be a part): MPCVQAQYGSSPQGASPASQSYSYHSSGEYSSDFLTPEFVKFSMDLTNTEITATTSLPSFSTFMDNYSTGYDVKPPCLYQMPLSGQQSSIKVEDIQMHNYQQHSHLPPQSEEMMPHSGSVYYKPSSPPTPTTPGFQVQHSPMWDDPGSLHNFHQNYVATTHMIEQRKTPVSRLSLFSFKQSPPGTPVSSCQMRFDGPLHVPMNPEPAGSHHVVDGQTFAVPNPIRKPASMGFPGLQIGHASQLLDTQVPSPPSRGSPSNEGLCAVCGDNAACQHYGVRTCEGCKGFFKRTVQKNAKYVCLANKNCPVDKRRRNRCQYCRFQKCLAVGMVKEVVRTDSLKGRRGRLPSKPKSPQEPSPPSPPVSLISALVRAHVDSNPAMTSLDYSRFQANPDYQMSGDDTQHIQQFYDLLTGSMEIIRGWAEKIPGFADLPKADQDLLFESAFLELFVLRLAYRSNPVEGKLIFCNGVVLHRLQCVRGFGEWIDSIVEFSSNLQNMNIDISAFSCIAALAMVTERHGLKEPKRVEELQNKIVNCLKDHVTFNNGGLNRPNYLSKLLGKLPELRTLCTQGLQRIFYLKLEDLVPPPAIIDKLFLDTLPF
Chain of Glucocorticoid receptor (Homo sapiens) (P04150 whole entry, looked up, the tested form may be a part): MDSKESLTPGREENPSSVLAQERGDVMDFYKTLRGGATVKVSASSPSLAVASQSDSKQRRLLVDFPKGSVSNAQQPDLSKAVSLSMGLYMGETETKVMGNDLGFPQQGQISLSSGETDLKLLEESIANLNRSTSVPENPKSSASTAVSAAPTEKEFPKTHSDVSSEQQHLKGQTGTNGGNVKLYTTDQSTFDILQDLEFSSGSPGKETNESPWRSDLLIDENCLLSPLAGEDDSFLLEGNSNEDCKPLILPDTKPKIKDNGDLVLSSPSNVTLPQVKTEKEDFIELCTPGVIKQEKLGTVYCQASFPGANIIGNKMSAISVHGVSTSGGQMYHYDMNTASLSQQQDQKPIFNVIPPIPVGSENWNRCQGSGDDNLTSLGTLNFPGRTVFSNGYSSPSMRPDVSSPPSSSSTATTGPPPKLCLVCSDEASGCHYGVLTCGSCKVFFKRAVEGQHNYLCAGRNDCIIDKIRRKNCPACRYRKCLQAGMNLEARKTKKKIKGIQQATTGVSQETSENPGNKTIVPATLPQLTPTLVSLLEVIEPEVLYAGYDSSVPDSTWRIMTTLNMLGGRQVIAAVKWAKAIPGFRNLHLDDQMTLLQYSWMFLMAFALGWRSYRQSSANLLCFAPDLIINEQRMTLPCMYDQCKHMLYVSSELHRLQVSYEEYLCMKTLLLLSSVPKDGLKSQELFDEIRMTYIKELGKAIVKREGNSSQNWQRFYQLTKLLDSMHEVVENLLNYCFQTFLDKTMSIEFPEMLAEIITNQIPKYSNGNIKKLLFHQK
Chain of Bile acid receptor (Homo sapiens) (Q96RI1 whole entry, looked up, the tested form may be a part): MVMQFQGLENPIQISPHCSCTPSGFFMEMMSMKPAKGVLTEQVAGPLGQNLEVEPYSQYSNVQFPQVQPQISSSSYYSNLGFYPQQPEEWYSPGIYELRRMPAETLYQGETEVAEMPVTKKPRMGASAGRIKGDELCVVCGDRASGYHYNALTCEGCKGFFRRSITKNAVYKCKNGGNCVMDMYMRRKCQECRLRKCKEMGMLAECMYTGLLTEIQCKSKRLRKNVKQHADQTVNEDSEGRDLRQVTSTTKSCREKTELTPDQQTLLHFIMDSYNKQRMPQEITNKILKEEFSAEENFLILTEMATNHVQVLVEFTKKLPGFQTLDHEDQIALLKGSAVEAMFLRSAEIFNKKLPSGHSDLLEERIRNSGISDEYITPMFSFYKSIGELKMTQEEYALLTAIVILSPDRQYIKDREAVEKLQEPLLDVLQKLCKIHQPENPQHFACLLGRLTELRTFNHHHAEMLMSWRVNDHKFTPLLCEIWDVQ
Chain of Hepatocyte nuclear factor 4-alpha (Homo sapiens) (P41235 whole entry, looked up, the tested form may be a part): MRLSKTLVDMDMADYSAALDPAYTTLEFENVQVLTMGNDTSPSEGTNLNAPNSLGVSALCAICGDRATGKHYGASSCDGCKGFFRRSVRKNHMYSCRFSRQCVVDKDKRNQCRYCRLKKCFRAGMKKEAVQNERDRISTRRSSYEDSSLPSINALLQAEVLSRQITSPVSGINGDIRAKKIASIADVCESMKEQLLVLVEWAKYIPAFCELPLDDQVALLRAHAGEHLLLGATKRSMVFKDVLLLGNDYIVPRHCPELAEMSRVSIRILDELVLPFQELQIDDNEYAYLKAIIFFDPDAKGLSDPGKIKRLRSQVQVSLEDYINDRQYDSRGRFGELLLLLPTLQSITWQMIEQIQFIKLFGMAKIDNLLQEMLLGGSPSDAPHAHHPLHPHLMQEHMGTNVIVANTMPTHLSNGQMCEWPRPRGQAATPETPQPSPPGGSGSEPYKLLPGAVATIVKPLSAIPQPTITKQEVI

COC(=O)c1ccc(CNS(C)(=O)=O)cc1S(=O)(=O)NC(=O)Nc1nc(OC)cc(OC)n1
inactive: [1] | [2] | [3] | [4] | [5] | [6] | [7]

OB(O)O
inactive: [1] | [2] | [8] | [3] | [4] | [5] | [9] | [10] | [7]

c1ccc(Nc2ccccc2)cc1
inactive: [1] | [3] | [4] | [5] | [6] | [9] | [7]

CCC(C)OC(=O)N1CCCCC1CCO (stereo not given)
inactive: [1] | [3] | [4] | [5] | [10] | [7]

COc1nc(C)nc(NC(=O)NS(=O)(=O)c2ccccc2OCCCl)n1
inactive: [1] | [2] | [8] | [4] | [5] | [6] | [10] | [7]
active: [3] 17.1 µM | [4] 25.6 µM

CCCOC(=O)c1ccc(C(=O)OCCC)nc1
inactive: [2] | [8] | [3] | [4] | [5] | [6] | [9] | [10] | [7]

CCSC(=O)N(CC(C)C)CC(C)C
inactive: [1] | [2] | [4] | [6] | [9] | [10] | [7]

COC(=O)CSc1cc(N=c2sc(=O)n3n2CCCC3)c(F)cc1Cl
inactive: [2] | [8] | [3] | [4] | [6] | [7]

O=C(c1ccccc1)C1CCCCC1
inactive: [2] | [8] | [3] | [4] | [6] | [9] | [10] | [7]

Oc1ccc(C(c2ccc(O)cc2)C(Cl)(Cl)Cl)cc1
inactive: [2] | [8] | [3] | [4] | [6] | [9] | [7]

CCOC(=O)NCCOc1ccc(Oc2ccccc2)cc1
inactive: [1] | [8] | [3] | [4] | [6] | [10] | [7]

CCN(CC)C(=O)c1cccc(C)c1
inactive: [1] | [2] | [8] | [3] | [4] | [5] | [6] | [9] | [7]

C[C@]12C[C@H](O)[C@H]3[C@@H](CCC4=CC(=O)CC[C@@]43C)[C@@H]1CC[C@@H]2C(=O)CO
active: [2] 129 nM [middle of 4 runs]
inactive: [8] | [3] | [4] | [6] | [9] | [10] | [7]

C[C@]12CC[C@@H]3c4ccc(O)cc4C[C@@H](CCCCCCCCCS(=O)CCCC(F)(F)C(F)(F)F)[C@H]3[C@@H]1CC[C@@H]2O (stereo not given in full)
inactive: [1] | [2] | [8] | [3] | [4] | [5] | [6] | [9] | [10] | [7]

N#CSCSc1nc2ccccc2s1
inactive: [2] | [3] | [4] | [5] | [6] | [9] | [10] | [7]
active: [5] 24.1 µM | [10] 11.6 µM

Cc1nn(C)c(Oc2ccccc2)c1C=NOCc1ccc(C(=O)OC(C)(C)C)cc1
active: [3] 1.31 µM | [4] 1.88 µM
inactive: [1] | [5] | [9] | [10] | [7]

CCOC(=O)C(C)Oc1ccc(Oc2nc3ccc(Cl)cc3o2)cc1 (stereo not given)
inactive: [1] | [2] | [3] | [4] | [5] | [10] | [7]

CCCN(CCC)c1c([N+](=O)[O-])cc(C(F)(F)F)c(N)c1[N+](=O)[O-]
inactive: [1] | [3] | [4] | [5] | [6] | [7]

CCCCOC(=O)[C@@H](C)Oc1ccc(Oc2ccc(C(F)(F)F)cn2)cc1
inactive: [2] | [8] | [3] | [4] | [5] | [9] | [10] | [7]

CN(C)C(=O)Nc1ccc(Cl)c(Cl)c1
inactive: [1] | [2] | [3] | [4] | [5] | [6] | [9] | [10] | [7]

CC(C)CCCCCCc1ccc(O)cc1
active: [2] 42.2 µM | [8] 19.2 µM | [3] 11.1 µM | [4] 51.1 µM | [6] 50.3 µM | [9] 53.4 µM | [10] 11.1 µM
inactive: [2] | [8] | [3] | [4] | [5] | [6] | [9] | [10] | [7]

S=C(S)NCCNC(=S)S.[Mn+2].[S-]C([S-])=NCCN=C([S-])[S-].[Zn+2]
inactive: [2] | [3] | [4] | [5] | [6] | [9] | [10] | [7]

N[C@@H](Cc1cc(I)c(Oc2ccc(O)c(I)c2)c(I)c1)C(=O)O
inactive: [2] | [3] | [4] | [5] | [6] | [9] | [10] | [7]
active: [10] 25.8 µM

COC(=O)c1c(Cl)nn(C)c1S(=O)(=O)NC(=O)Nc1nc(OC)cc(OC)n1
inactive: [1] | [2] | [8] | [3] | [4] | [5] | [6] | [9] | [7]

CCN(Cc1c(F)cccc1Cl)c1c([N+](=O)[O-])cc(C(F)(F)F)cc1[N+](=O)[O-]
inactive: [1] | [4] | [5] | [9] | [10] | [7]
